Reference: PubChem BioAssay (NCI)
Compounds without any hit were thinned out: in the full panel of roughly 83,000, 20% have a hit.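 Activity criterion: percent growth below 10, measured after cells in 96-well plates were exposed to a single compound concentration for 48 hours.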 Unmarked numbers belong to inactive results. Calls of active or inactive are those of the source.

Experiments:
Assay in all cases: NCI-60 one-dose screen, 48 h (100 = growth as untreated, 0 = no growth, -100 = all killed)
Settings in all cases: 10 µM unless noted
NCI-H23 lung = test system: NCI-H23 lung
NCI-H226 lung = test system: NCI-H226 lung
NCI-H322M lung = test system: NCI-H322M lung
HOP-62 NSCLC = test system: HOP-62 NSCLC
NCI-H460 lung = test system: NCI-H460 lung
HOP-92 NSCLC = test system: HOP-92 NSCLC
NCI-H522 lung = test system: NCI-H522 lung
A549/ATCC NSCLC = test system: A549/ATCC NSCLC
786-0 renal = test system: 786-0 renal
COLO 205 colon = test system: COLO 205 colon
DU-145 prostate = test system: DU-145 prostate
K-562 leukemia = test system: K-562 leukemia
MALME-3M melanoma = test system: MALME-3M melanoma
MDA-MB-231 breast = test system: MDA-MB-231 breast
SF-268 CNS = test system: SF-268 CNS
SF-295 CNS = test system: SF-295 CNS
SF-539 CNS = test system: SF-539 CNS
UACC-257 melanoma = test system: UACC-257 melanoma
M14 melanoma = test system: M14 melanoma
RXF 393 renal = test system: RXF 393 renal

Cc1c(C(=N)C(C#N)C#N)c(=N)oc2c1ccc1ccccc12
growth (NCI-H23 lung): 73.2%
growth (NCI-H226 lung): 95%
growth (NCI-H322M lung): 89.9%
growth (HOP-62 NSCLC): 93.6%
growth (NCI-H460 lung): 97.4%
growth (HOP-92 NSCLC): 73.1%
growth (NCI-H522 lung): -3.19% (active)
growth (A549/ATCC NSCLC): 92.8%
growth (786-0 renal): 94%
growth (COLO 205 colon): 115%
growth (DU-145 prostate): 103%
growth (K-562 leukemia): 72.8%
growth (MALME-3M melanoma): 111%
growth (MDA-MB-231 breast): 97.9%
growth (SF-268 CNS): 88.4%
growth (SF-295 CNS): 96.5%
growth (SF-539 CNS): 94.1%
growth (UACC-257 melanoma): 60.6%
growth (M14 melanoma): 88%

Cc1ccc2ccccc2c1C[n+]1ccccc1
growth (NCI-H23 lung): 86.5%
growth (NCI-H226 lung): 99.3%
growth (NCI-H322M lung): 109%
growth (HOP-62 NSCLC): 84.8%
growth (NCI-H460 lung): 114%
growth (HOP-92 NSCLC): 79.3%
growth (NCI-H522 lung): 100%
growth (A549/ATCC NSCLC): 99.1%
growth (786-0 renal): 102%
growth (COLO 205 colon): 112%
growth (DU-145 prostate): 117%
growth (MALME-3M melanoma): 108%
growth (MDA-MB-231 breast): 77.8%
growth (RXF 393 renal): 105%
growth (SF-268 CNS): 106%
growth (SF-295 CNS): 101%
growth (SF-539 CNS): 105%
growth (UACC-257 melanoma): 113%
growth (M14 melanoma): 111%

COc1ccc(Nc2[nH]n3c(=O)cc(-c4ccccc4)nc3c2C(=O)Nc2ccc(C)cc2)c(OC)c1
growth (NCI-H23 lung): 88.7%
growth (NCI-H226 lung): 87.4%
growth (NCI-H322M lung): 81.5%
growth (HOP-62 NSCLC): 80.3%
growth (NCI-H460 lung): 111%
growth (HOP-92 NSCLC): 68.9%
growth (NCI-H522 lung): 78.2%
growth (786-0 renal): 92.7%
growth (COLO 205 colon): 98%
growth (DU-145 prostate): 118%
growth (K-562 leukemia): 68.4%
growth (MALME-3M melanoma): 91.6%
growth (MDA-MB-231 breast): 86.2%
growth (RXF 393 renal): 92.1%
growth (SF-268 CNS): 96.2%
growth (SF-295 CNS): 95.7%
growth (SF-539 CNS): 81%
growth (UACC-257 melanoma): 85.4%
growth (M14 melanoma): 95.6%

CCOC(=O)c1ccc2c(c1)c1c(C)c3cccnc3c(C)c1n2C
growth (NCI-H23 lung): 56.7%
growth (NCI-H226 lung): 53.1%
growth (NCI-H322M lung): 56.9%
growth (HOP-62 NSCLC): 72.7%
growth (NCI-H460 lung): 22.5%
growth (HOP-92 NSCLC): 67.9%
growth (NCI-H522 lung): 49.1%
growth (786-0 renal): 51.3%
growth (COLO 205 colon): 50.3%
growth (DU-145 prostate): 52.7%
growth (K-562 leukemia): 39.5%
growth (MALME-3M melanoma): 68.7%
growth (MDA-MB-231 breast): 50.7%
growth (RXF 393 renal): 75.6%
growth (SF-268 CNS): 50.9%
growth (SF-539 CNS): 67%
growth (UACC-257 melanoma): 115%
growth (M14 melanoma): 53.2%

CCOC(=O)NNC(=S)Nc1ccccc1
growth (NCI-H23 lung): 99.5%
growth (NCI-H226 lung): 103%
growth (NCI-H322M lung): 102%
growth (HOP-62 NSCLC): 102%
growth (NCI-H460 lung): 108%
growth (HOP-92 NSCLC): 93.5%
growth (NCI-H522 lung): 100%
growth (786-0 renal): 103%
growth (COLO 205 colon): 131%
growth (DU-145 prostate): 118%
growth (K-562 leukemia): 113%
growth (MALME-3M melanoma): 110%
growth (MDA-MB-231 breast): 115%
growth (RXF 393 renal): 113%
growth (SF-268 CNS): 103%
growth (SF-295 CNS): 102%
growth (SF-539 CNS): 98.9%
growth (UACC-257 melanoma): 102%
growth (M14 melanoma): 108%

C=C1CCC2C3(C)COC(c4c(OC)cccc4OC)OC3CCC2(C)C1C/C=C1/C(=O)OCC1O (configuration not stated)
growth (NCI-H23 lung): 80%
growth (NCI-H226 lung): 80.2%
growth (NCI-H322M lung): 70.3%
growth (HOP-62 NSCLC): 104%
growth (NCI-H460 lung): 89%
growth (HOP-92 NSCLC): 46.7%
growth (NCI-H522 lung): 24.6%
growth (786-0 renal): 90.3%
growth (COLO 205 colon): -15.2% (active)
growth (DU-145 prostate): 21%
growth (K-562 leukemia): 37.9%
growth (MALME-3M melanoma): 109%
growth (MDA-MB-231 breast): 86.7%
growth (RXF 393 renal): -28.7% (active)
growth (SF-268 CNS): 67%
growth (SF-295 CNS): 85.1%
growth (SF-539 CNS): 66.7%
growth (UACC-257 melanoma): 59.6%
growth (M14 melanoma): 39.9%

COc1ccc(/C=C\c2cc(OC)c(OC)c(OC)c2)cc1OC(=O)c1cccc(Cn2cc(CCOC(=O)c3cccc(Cn4nnc5c4C(=O)c4ccccc4C5=O)c3)nn2)c1
growth (NCI-H23 lung): 33.1%
growth (NCI-H226 lung): 58.4%
growth (NCI-H322M lung): 50.5%
growth (HOP-62 NSCLC): 14.9%
growth (NCI-H460 lung): 5.39% (active)
growth (HOP-92 NSCLC): 52.6%
growth (NCI-H522 lung): 6.06% (active)
growth (A549/ATCC NSCLC): 17.3%
growth (COLO 205 colon): -25.2% (active)
growth (DU-145 prostate): 7.26% (active)
growth (K-562 leukemia): 8.24% (active)
growth (MALME-3M melanoma): 41.5%
growth (MDA-MB-231 breast): 21.6%
growth (RXF 393 renal): 15.9%
growth (SF-268 CNS): 27.7%
growth (SF-295 CNS): 11%
growth (SF-539 CNS): -22.5% (active)
growth (UACC-257 melanoma): 67.3%
growth (M14 melanoma): -0.552% (active)

COc1ccc(S(=O)(=O)NCCCNc2nccc(-n3ccc4cccnc43)n2)cc1
growth (NCI-H23 lung): 102%
growth (NCI-H226 lung): 89.9%
growth (NCI-H322M lung): 87.7%
growth (HOP-62 NSCLC): 109%
growth (NCI-H460 lung): 98.7%
growth (HOP-92 NSCLC): 81.4%
growth (NCI-H522 lung): 84.3%
growth (786-0 renal): 97.6%
growth (COLO 205 colon): 113%
growth (DU-145 prostate): 91.7%
growth (K-562 leukemia): 77.7%
growth (MALME-3M melanoma): 121%
growth (MDA-MB-231 breast): 91.1%
growth (RXF 393 renal): 95.5%
growth (SF-268 CNS): 89.6%
growth (SF-295 CNS): 94.7%
growth (SF-539 CNS): 100%
growth (UACC-257 melanoma): 111%
growth (M14 melanoma): -14.4% (active)

Cc1ccc(/C=C2\CN(C(=O)CCN3CCC(=NO)CC3)C/C(=C\c3ccc(C)cc3)C2=O)cc1
growth (NCI-H23 lung): 7.62% (active)
growth (NCI-H226 lung): 81%
growth (NCI-H322M lung): 16.8%
growth (HOP-62 NSCLC): 46.9%
growth (NCI-H460 lung): -42.5% (active)
growth (HOP-92 NSCLC): 72.2%
growth (NCI-H522 lung): -28.6% (active)
growth (786-0 renal): -15.5% (active)
growth (COLO 205 colon): -35.4% (active)
growth (DU-145 prostate): 21.6%
growth (K-562 leukemia): 4.38% (active)
growth (MALME-3M melanoma): -27.6% (active)
growth (MDA-MB-231 breast): -13.8% (active)
growth (RXF 393 renal): -77.7% (active)
growth (SF-268 CNS): 12.9%
growth (SF-295 CNS): -1.83% (active)
growth (SF-539 CNS): -18% (active)
growth (UACC-257 melanoma): 44.9%
growth (M14 melanoma): 5.63% (active)

C=C1C(=O)O[C@@H]2[C@@H]3O[C@@](C)(CC/C=C(\C)CCC[C@@H]2C)[C@H](O)C[C@@H]13
growth (NCI-H23 lung): 81.6%
growth (NCI-H226 lung): 65.7%
growth (NCI-H322M lung): 97.3%
growth (HOP-62 NSCLC): 81.2%
growth (NCI-H460 lung): 89.8%
growth (HOP-92 NSCLC): 1.79% (active)
growth (NCI-H522 lung): -16.5% (active)
growth (786-0 renal): 79.1%
growth (COLO 205 colon): 47.1%
growth (DU-145 prostate): 50.1%
growth (K-562 leukemia): 18.6%
growth (MALME-3M melanoma): 55.2%
growth (MDA-MB-231 breast): 68.2%
growth (RXF 393 renal): 27%
growth (SF-268 CNS): 67.9%
growth (SF-295 CNS): 81.8%
growth (SF-539 CNS): 58.3%
growth (UACC-257 melanoma): 67.9%
growth (M14 melanoma): -1.2% (active)

COc1ccc(NC(=O)c2c(Nc3ccc(OC)cc3OC)n[nH]c2N)c(OC)c1
growth (NCI-H23 lung): 91.7%
growth (NCI-H226 lung): 89.9%
growth (NCI-H322M lung): 87.7%
growth (HOP-62 NSCLC): 94.3%
growth (NCI-H460 lung): 107%
growth (HOP-92 NSCLC): 74.1%
growth (NCI-H522 lung): 79.3%
growth (786-0 renal): 107%
growth (COLO 205 colon): 100%
growth (DU-145 prostate): 108%
growth (K-562 leukemia): 95.6%
growth (MALME-3M melanoma): 107%
growth (MDA-MB-231 breast): 72.7%
growth (RXF 393 renal): 81.1%
growth (SF-268 CNS): 102%
growth (SF-295 CNS): 92.1%
growth (SF-539 CNS): 116%
growth (UACC-257 melanoma): 114%
growth (M14 melanoma): 89.6%

Cc1ccc(S(=O)(=O)NCCNc2nccc(-c3c(-c4cccc(N)c4)nc4sccn34)n2)cc1
growth (NCI-H23 lung): 91.7%
growth (NCI-H226 lung): 79.6%
growth (NCI-H322M lung): 108%
growth (HOP-62 NSCLC): 105%
growth (NCI-H460 lung): 94.7%
growth (HOP-92 NSCLC): 94%
growth (NCI-H522 lung): 83.5%
growth (786-0 renal): 96.3%
growth (COLO 205 colon): 105%
growth (DU-145 prostate): 96.9%
growth (K-562 leukemia): 67.1%
growth (MALME-3M melanoma): 106%
growth (MDA-MB-231 breast): 85.9%
growth (RXF 393 renal): 102%
growth (SF-268 CNS): 86.7%
growth (SF-295 CNS): 95.6%
growth (SF-539 CNS): 101%
growth (UACC-257 melanoma): 91.1%
growth (M14 melanoma): 107%
